Inconclusive results are not listed. Activity calls are given as the source filed them. Rule for the calls: active = hit-call score of the fitted dose curve at least 0.9, where 1 is the maximum; inconclusive = response in the unintended direction; inactive = score below 0.9.
target: Glucocorticoid receptor (Homo sapiens) (UniProt P04150); experiment: ATG_GR_TRANS: Attagene TRANS-FACTORIAL HepG2 Assay for human Glucocorticoid Receptor (GR) (AID 2282978); conditions: HepG2 Attagene TRANS GR reporter, mRNA transcription;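 note: activators score as hits since higher reporter transcript over DMSO is fitted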
Description: ATG_TRANS is a cell-based, multiplexed-readout assay that uses HepG2, a human liver cell line, with measurements taken at 24 hours after chemical dosing in a 24-well plate.ATG_GR_TRANS is one of 30 assay component(s) measured or calculated from the ATG_TRANS assay. It is designed to make measurements of mRNA induction, a form of inducible reporter, as detected with fluorescence intensity signals by Reverse transcription polymerase chain reaction (RT-PCR) and Capillary electrophoresis technology.Data from the assay component ATG_GR_TRANS was analyzed into 1 assay endpoint. This assay endpoint, ATG_GR_TRANS, was analyzed in the positive analysis fitting direction relative to DMSO as the negative control and baseline of activity. Using a type of inducible reporter, measures of mRNA for gain-of-signal activity can be used to understand the reporter gene at the transcription factor-level as they relate to the gene NR3C1. Furthermore, this assay endpoint can be referred to as a primary readout, because this assay has produced multiple assay endpoints where this one serves a reporter gene function. To generalize the intended target to other relatable targets, this assay endpoint is annotated to the nuclear receptor intended target family, where the subfamily is steroidal.
Human liver HepG2 cells are transiently transfected with multiple reporter transcription units (MRTUs) in 6-well plates using FuGene 6 reagent (Roche; 3 ml FuGene/1 mg DNA). The MRTU constructs are regulated by a cis-regulating element (promoter). […] A major difference between the CIS and TRANS system is that in CIS activities of endogenous TFs are measured, whereas the TRANS assay evaluates changes in activities of exogenous, chimeric NR-Gal4 proteins. […] At the end of 24 hour incubation, total RNA was isolated using TriZol reagent (Invitrogen). The isolated RNA is then reverse-transcribed using oligo(dT) primer and Mo-MLV reverse transcriptase (Invitrogen) with DNAse I (Ambion) treatment for 30 min. The one-tenth of the produced cDNA was amplified by PCR using Taq DNA polymerase (Invitrogen) and two reporter sequence-specific primers. The PCR products were fluorescently labeled by primer extension with 6-arboxyfluorescein (6-FAM) 5'-labeled reporter sequence-specific primer (2 min at 95 C, 20 s at 68 C and 10 min at 72 C) and these products were digested with 5U of HpaI (New England Biolabs) for 2h at 37 C. The fragments were purified using Qiaquick PCR columns (Qiagen), analyzed on an ABI 3130xL genetic analyzer (Applied Biosystems) with peak positions identified by using a set of X-rhodamine (ROX)-labeled MapMarker1000 molecular weight standards (BioVentures). The raw capillary electrophoresis data was processed using Attagraph software (Attagene).

Chain of Glucocorticoid receptor (Homo sapiens) (P04150 whole entry, looked up): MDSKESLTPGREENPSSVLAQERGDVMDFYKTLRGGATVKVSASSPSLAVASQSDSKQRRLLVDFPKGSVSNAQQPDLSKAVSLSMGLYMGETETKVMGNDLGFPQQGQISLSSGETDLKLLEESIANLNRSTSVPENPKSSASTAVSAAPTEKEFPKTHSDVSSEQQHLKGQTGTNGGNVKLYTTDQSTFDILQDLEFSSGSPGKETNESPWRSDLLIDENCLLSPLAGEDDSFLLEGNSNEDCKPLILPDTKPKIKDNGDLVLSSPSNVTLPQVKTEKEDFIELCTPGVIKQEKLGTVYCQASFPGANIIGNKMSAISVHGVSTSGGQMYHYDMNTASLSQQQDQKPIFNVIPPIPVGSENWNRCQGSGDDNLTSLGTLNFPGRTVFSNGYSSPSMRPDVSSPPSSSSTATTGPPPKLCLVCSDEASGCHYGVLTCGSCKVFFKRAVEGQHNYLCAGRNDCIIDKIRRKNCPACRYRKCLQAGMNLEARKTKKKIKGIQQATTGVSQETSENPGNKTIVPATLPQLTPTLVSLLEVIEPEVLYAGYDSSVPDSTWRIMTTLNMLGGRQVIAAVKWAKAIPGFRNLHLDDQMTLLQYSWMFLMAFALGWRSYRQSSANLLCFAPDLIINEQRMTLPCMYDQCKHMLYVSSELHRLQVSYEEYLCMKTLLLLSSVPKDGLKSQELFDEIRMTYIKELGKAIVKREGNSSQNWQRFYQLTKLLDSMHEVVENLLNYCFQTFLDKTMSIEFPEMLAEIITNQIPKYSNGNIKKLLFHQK

Q: `CC=CC=CCOC(=O)C(C)C` was tested. Which outcome did it give?
A: Its outcome is “inactive”.

Q: `C=CCN(CC=C)CC=C` was tested. Which outcome did it give?
A: The outcome was “inactive”.

Q: With `OCCCCC(O)CO` (stereo not given) as the compound, how does the outcome read?
A: The outcome was “inactive”.

Q: `CC(=O)O[C@H]1C[C@@H]2CC[C@@]1(C)C2(C)C` was tested. Which outcome did it give?
A: Its outcome is “inactive”.

Q: How did the outcome turn out when `CCCCCCCC(=O)OCC(O)CO` (stereo not given) was run?
A: The outcome was “inactive”.

Q: For `CCOC(=O)CN`, which outcome is on record?
A: Its outcome is “inactive”.

Q: `c1ccc(CN(Cc2ccccc2)Cc2ccccc2)cc1` was tested. Which outcome did it give?
A: Its outcome is “inactive”.

Q: `COC(C)(C)CCO` was tested. Which outcome did it give?
A: Its outcome is “inactive”.

Q: With `CCCN(CCC)S(=O)(=O)c1ccc(C(=O)O)cc1` as the compound, how does the outcome read?
A: The outcome was “inactive”.

Q: How did the outcome turn out when `CCCC(C)C(O)CC` (stereo not given) was run?
A: Its outcome is “inactive”.

Q: `Cc1cc(CCC(=O)OCCOCCOCCOC(=O)CCc2cc(C)c(O)c(C(C)(C)C)c2)cc(C(C)(C)C)c1O` was tested. Which outcome did it give?
A: Its outcome is “inactive”.

Q: How did the outcome turn out when `CC1(C)C(=O)N(Cl)C(=O)N1Br` was run?
A: The outcome was “inactive”.

Q: `CC(=O)c1c(C)c([N+](=O)[O-])c(C(C)(C)C)c([N+](=O)[O-])c1C` was tested. Which outcome did it give?
A: The outcome was “inactive”.

Q: With `CCOC(=O)[C@@H](C)Oc1ccc(Oc2nc3ccc(Cl)cc3o2)cc1` as the compound, how does the outcome read?
A: Its outcome is “inactive”.

Q: For `ClC(c1ccccc1)(c1ccccc1)c1ccccc1`, which outcome is on record?
A: Its outcome is “inactive”.

Q: `CCCCCCCCCC(C)C=O` (stereo not given) was tested. Which outcome did it give?
A: Its outcome is “inactive”.

Q: With `Cc1cc(C)nc(NS(=O)(=O)c2ccc(N)cc2)n1` as the compound, how does the outcome read?
A: Its outcome is “inactive”.

Q: How did the AC50 turn out when `CC1(C)O[C@@H]2C[C@H]3[C@@H]4CCC5=CC(=O)C=C[C@]5(C)[C@@]4(F)[C@@H](O)C[C@]3(C)[C@]2(C(=O)CO)O1` was run?
A: Its AC50 is 0.488 µM (active).

Q: With `CC(C=O)Cc1ccc(C(C)(C)C)cc1` (stereo not given) as the compound, how does the outcome read?
A: Its outcome is “inactive”.

Q: `COC(=O)c1ccc(OC)cc1` was tested. Which AC50 did it give?
A: The AC50 was 15.1 µM (active).

Q: How did the outcome turn out when `CS(C)=O` was run?
A: The outcome was “inactive”.

Q: With `Oc1c(Cl)cc(Cl)c(Cl)c1Cc1c(O)c(Cl)cc(Cl)c1Cl` as the compound, how does the outcome read?
A: The outcome was “inactive”.

Q: For `IC(I)I`, which outcome is on record?
A: The outcome was “inactive”.

Q: With `CN1CCOCC1` as the compound, how does the outcome read?
A: The outcome was “inactive”.

Q: With `NCCNc1cccc2ccccc12` as the compound, how does the outcome read?
A: The outcome was “inactive”.

Q: Which outcome does the source give for `C=C(C)C(=O)OCCOCCOCCOC(=O)C(=C)C` here?
A: The outcome was “inactive”.

Q: Which outcome does the source give for `Nc1ccc(N)c2c1C(=O)c1ccccc1C2=O` here?
A: The outcome was “inactive”.

Q: For `Clc1cc(Cl)c(-c2c(Cl)c(Cl)cc(Cl)c2Cl)cc1Cl`, which outcome is on record?
A: Its outcome is “inactive”.

Q: `O=C(Nc1ccc2c(c1)Cc1ccccc1-2)C(F)(F)F` was tested. Which outcome did it give?
A: The outcome was “inactive”.

Q: Which outcome does the source give for `C[C@H]1C[C@@H](O)CC(C)(C)C1` here?
A: The outcome was “inactive”.

Q: `CCO/C=C1\N=C(c2ccccc2)OC1=O` was tested. Which outcome did it give?
A: The outcome was “inactive”.

Q: Which outcome does the source give for `CC(C)CCCCCCCCCCCCCCC(=O)O` here?
A: Its outcome is “inactive”.

Q: For `C=CC(=C)CCCC(C)(C)OC(C)=O`, which outcome is on record?
A: The outcome was “inactive”.

Q: `C=CCCC(=O)/C=C/C1C(C)=CCCC1(C)C` (stereo not given) was tested. Which outcome did it give?
A: The outcome was “inactive”.

Q: `O=C(O)c1cc(C(=O)O)cc([N+](=O)[O-])c1` was tested. Which outcome did it give?
A: The outcome was “inactive”.

Q: Which outcome does the source give for `COc1ccc(N)c([N+](=O)[O-])c1` here?
A: The outcome was “inactive”.

Q: Which outcome does the source give for `Cc1ncc[nH]1` here?
A: The outcome was “inactive”.

Q: How did the outcome turn out when `CCCCCCC(C)Nc1ccc(Nc2ccccc2)cc1` (stereo not given) was run?
A: The outcome was “inactive”.

Q: How did the outcome turn out when `CC(C)(C)OC(=O)c1ccc(O)cc1` was run?
A: The outcome was “inactive”.

Q: Which outcome does the source give for `CC1C2CC(CC2C2CCCC(O)C2)C1(C)C` (stereo not given) here?
A: Its outcome is “inactive”.
